Compound activity: PubChem BioAssay, several laboratories
E coli growth-1 = E. coli V3065 growth inhibition, primary screen, counter-screen for AddAB inhibitor project, absorbance, OD600; 18 h; inhibition, % at 11.9 µM; 0.27% of 330,000 active;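 active = inhibition above the campaign's mean inhibition across all tested compounds plus 3 SD, cut at about 9.9% in these data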;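 note: uninfected addAB+ strain grown without phage in ampicillin broth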
phage Ecoli inh = growth loss of phage-infected E. coli, primary screen, RecBCD inhibitor project, absorbance, with phage, HTS; inhibition, % at 11.9 µM; 0.26% of 360,000 active; AID 651602, 2012; in the data active = inhibition above about 11%
Tat transport = E. coli Tat export inhibitors, primary screen, MC4100, TorA-mCherry reporter, fluorescence, single point | inhibition, % at 10 µM | 0.036% of 340,000 active;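 active = mean replicate inhibition at least 50% and at least half of replicates individually reaching 50%; inconclusive = only one of the two criteria met; inactive = neither criterion met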;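 note: exported cargo escapes ClpAP degradation while cytoplasmic cargo is degraded and loses fluorescence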
E coli growth-2 = E. coli growth inhibition, primary screen, OD600 | Escherichia coli growth, 23 h; hits give low values | OD600 absorbance (test concentration not listed) | 0.21% of 330,000 active;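 active = OD600 absorbance below the run mean of sample wells minus 3.6 SD, in any replicate, cut at about 0.56 in these data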
AddAB inh = growth inhibition of E. coli expressing H. pylori AddAB, primary screen, AddAB inhibitor project, absorbance; inhibition, % at 11.9 µM; 0.29% of 330,000 active; AID 435030, 2010; in the data active = inhibition above about 12%
AddAB conf = growth loss of phage-infected E. coli expressing H. pylori AddAB, confirmation, AddAB inhibitor project, absorbance, E. coli V3065, T4 phage, triplicate; shares compounds with AddAB inh; OD; T4 phage with gene 2 nonsense mutations; inhibition, % at 11.9 µM; 64% of 880 active;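 active = mean inhibition above a set limit taken from the earlier primary screen, cut at about 13% in these data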;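 note: higher means less bacterial growth since AddAB block lets phage replicate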
RecBCD counter = growth loss of RecBCD+ E. coli with mutant T4 phage, counter-screen for AddAB inhibitor project, absorbance, V66 E. coli. inhibition, % at 11.9 µM. OD growth. shares compounds with AddAB inh. 73% of 880 active. AID 488955, 2010;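 active = mean inhibition above the mean of solvent-only control wells plus 3 SD, cut at about 4% in these data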;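 note: optical density read after an 18 h incubation at 37 °C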
Bact viability = bacterial viability inhibition counter-screen, confirmation, counter-screen for AddAB inhibitor project, absorbance | shares compounds with AddAB inh | absorbance (AddAB counterscreen) | inhibition, % at 11.9 µM | 35% of 880 active | AID 488956, 2010; in the data active = inhibition above about 25%
RecBCD conf = growth loss of phage-infected RecBCD+ E. coli, confirmation, RecBCD inhibitor project, absorbance, E. coli V66, T4 gene 2 phage | shares compounds with phage Ecoli inh | E. coli V66 + T4 2- phage, growth OD | inhibition, % at 11.9 µM | 45% of 890 active | AID 651982, 2013;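 active = mean inhibition over triplicates exceeding the hit threshold derived in the original primary screen, cut at about 11% in these data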
Ecoli viability = E. coli viability inhibition, counter-screen for RecBCD inhibitor project, absorbance, high throughput; shares compounds with phage Ecoli inh; absorbance (OD) growth; inhibition, % at 11.9 µM; 29% of 890 active; in the data active = inhibition above about 20%;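 note: E. coli strain V66 grown with compound alone and no phage infection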
AddAB counter = growth loss of phage-infected AddAB-carrying E. coli, confirmation, counter-screen for RecBCD inhibitor project, absorbance, E. coli V3065, T4 phage. shares compounds with phage Ecoli inh. E. coli expressing H. pylori AddAB + T4 phage, OD growth; gene 2 mutant T4, recBCD-deleted host. inhibition, % at 11.9 µM. 45% of 890 active. AID 651984, 2013;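 active = mean inhibition above the solvent-only control wells' mean plus 3 SD, cut at about 22% in these data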;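 note: higher means less bacterial growth from phage killing when AddAB is blocked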
A number is an active result; - = inactive; ? = inconclusive; . = not tested or not shown. Only some compounds are listed: those with a hit (about 0.5% of all), similar ones and a draw of the others.

SMILES | E coli growth-1 | phage Ecoli inh | Tat transport | E coli growth-2 | AddAB inh | AddAB conf | RecBCD counter | Bact viability | others
Cc1ccc2c(c1)C1C(CO2)C(c2ccccc2)[C@]2(C)C(=O)NCC(=O)N12 (stereo partly drawn) | . | . | . | - | . | . | . | .
Cc1cc(=O)[nH]c(N/N=C/c2ccccn2)n1 | 13 | 19 | - | . | 18 | - | 20 | - | RecBCD conf=-;Ecoli viability=-;AddAB counter=-
CN(C)c1ccc(O)c2c1CC1CC3[C@@H](N(C)C)C(=O)C(C(N)=O)C(=O)[C@]3(O)C(=O)C1C2=O (stereo partly drawn) | 102 | 101 | 145 | . | 98 | 100 | 100 | 102 | RecBCD conf=100;Ecoli viability=101;AddAB counter=98
Cc1nc(SCC(=O)Nc2ccc(N3CCOCC3)cc2)nc(C)c1C | 13.1 | 13.5 | - | - | 13.6 | - | 9.1 | - | RecBCD conf=-;Ecoli viability=-;AddAB counter=-
C=CC1=C(C(=O)O)N2C(=O)[C@@H](NC(=O)/C(=N\O)c3csc(N)n3)[C@H]2SC1 (stereo in doubt) | 99 | 99 | - | . | 99 | 103 | 101 | 103 | RecBCD conf=104;Ecoli viability=106;AddAB counter=105
O=C(NC(=S)NNC(=O)c1cc2ccccc2cc1O)c1ccco1 | 17 | 20 | - | . | 15 | 15 | 24 | - | RecBCD conf=14;Ecoli viability=-;AddAB counter=-
CC1Oc2ccccc2C=C1C1C(=C(O)c2ccccc2)C(=O)C(=O)N1CCCN(C)C (stereo not drawn) | . | . | . | - | . | . | . | .
O=C(NC(CO)C(O)c1ccc([N+](=O)[O-])cc1)C(Cl)Cl (stereo not drawn) | 85 | 73 | - | 0.06 | 79 | 87 | 84 | 86 | RecBCD conf=79;Ecoli viability=79;AddAB counter=74
FC(F)Oc1ccc(NC(=S)NCc2nc3ccccc3[nH]2)cc1 | 17 | 17 | - | - | 16 | 33 | 19 | - | RecBCD conf=21;Ecoli viability=-;AddAB counter=36
CCCCCCn1cc(C(=O)O)c(=O)c2cc(F)c(N3CCN(C(=O)OCC)CC3)cc21 | - | - | - | - | - | . | . | .
COc1ccc(-n2c(Cc3cccn3C)nnc2SCC(=O)Nc2ccccc2)cc1 | - | - | - | - | - | . | . | .
Cc1cc2ncn(/N=C/c3ccc([N+](=O)[O-])o3)c2cc1C | 32 | 14 | - | . | 86 | 99 | 12 | 46 | RecBCD conf=-;Ecoli viability=-;AddAB counter=57
CCc1nnc(NS(=O)(=O)c2ccc(N=Cc3c(C)[nH]n(-c4ccc(C)c(C)c4)c3=O)cc2)s1 | 12 | 11 | - | . | 16 | - | 4.5 | - | RecBCD conf=-;Ecoli viability=-;AddAB counter=23
Nc1nc(=S)c2[nH]c(=S)[nH]c2[nH]1 | . | - | - | - | . | . | . | .
Cc1ccc(OCC(=O)N2CCc3ccccc32)c([N+](=O)[O-])n1 | 19.3 | - | - | - | 24.0 | 46.5 | 5.4 | 43.5
COC(=O)C1=C(C(=O)OC)C2N(C)c3ccccc3[C@@]23CC(C(=O)OC)N(C(=O)c2ccco2)C3=N1 (stereo partly drawn) | . | . | . | - | . | . | . | .
CCCCC1CCCO[C@@](C(=O)NCc2ccccn2)(C(F)(F)F)C1 (stereo partly drawn) | . | . | . | - | . | . | . | .
COc1cccc(NC(=O)Nc2ccc(C)c(Cl)c2)c1 | - | - | - | - | - | . | . | .
CCOC1OC(C(=O)Nc2ccccc2)=CC(C)C1CCCO (stereo not drawn) | . | . | . | - | . | . | . | .
O=c1[nH]c(=O)n(C2C[C@H](O)[C@@H](CO)O2)cc1C(F)(F)F (stereo partly drawn) | 10 | 15 | - | . | 14 | 38 | 12 | - | RecBCD conf=20;Ecoli viability=-;AddAB counter=30
c1ccc(CC2=NCCN2)cc1 | - | - | ? | - | - | . | . | .
COc1ccc(C2C=C3CN(C(=O)OC(C)(C)C)S(=O)(=O)C3CC2OC(=O)c2cccs2)cc1 (stereo not drawn) | . | . | . | - | . | . | . | .
O=C(NCc1ccccc1)C1=CC(C2CCCCC2)CC(OCCCCO)O1 (stereo not drawn) | . | . | . | - | . | . | . | .
CC(=O)NC(c1ccccc1)c1cc(Cl)c2cccnc2c1O (stereo not drawn) | 17.6 | 12.7 | - | - | 17.2 | - | 15.2 | - | RecBCD conf=-;Ecoli viability=-;AddAB counter=-
Cc1onc(-c2ccccc2)c1C(=O)NC(=S)NNC(=O)c1ccc(O)cc1O | 20 | 15 | - | - | 20 | 13 | 14 | - | RecBCD conf=-;Ecoli viability=-;AddAB counter=25
SMILES | E coli growth-1 | phage Ecoli inh | Tat transport | E coli growth-2 | AddAB inh | AddAB conf | RecBCD counter | Bact viability | others
COc1ccc(/C=N/NC(=O)c2nc(-c3ccccc3)n(-c3ccccc3)n2)c(O)c1 | 19 | 22 | - | . | 21 | - | 19 | - | RecBCD conf=11;Ecoli viability=-;AddAB counter=-
COc1ccc(NC(=O)CSc2ccc(-c3cccnc3)nn2)cc1 | - | - | - | - | - | . | . | .
CCCC(=O)Nc1ccc(C(=O)NN=Cc2ccc([N+](=O)[O-])o2)cc1 | . | . | . | - | . | . | . | .
Nc1nc(=S)c2[nH]cnc2[nH]1 | 77 | 66 | - | . | 92 | 91 | 60 | 74 | RecBCD conf=57;Ecoli viability=67;AddAB counter=84
Cn1c(O)c(/C=N/NC(=O)c2cc3ccccc3cc2O)c2ccccc21 | 25 | 22 | - | . | 23 | 25 | 25 | - | RecBCD conf=19;Ecoli viability=23;AddAB counter=30
CCn1cc(C(=O)NCc2ccccc2OC)c(=O)c2ccc(C)nc21 | - | . | . | - | - | . | . | .
CC1=C(C(=O)OCC2CCCO2)C(c2coc3ccc(C)cc3c2=O)C2=C(CCCC2=O)N1 (stereo not drawn) | 91.3 | - | - | - | 99.3 | - | - | -
COc1c(N2CCN(C(=S)NCc3ccccc3)C(C)C2)c(F)cc2c(=O)c(C(=O)O)cn(C3CC3)c12 (stereo not drawn) | 104 | 97 | - | 0.079 | 102 | 101 | 99 | 101 | RecBCD conf=103;Ecoli viability=104;AddAB counter=105
CC[C@H]1OC(=O)[C@H](C)[C@@H](O[C@H]2C[C@@](C)(OC)[C@@H](O)[C@H](C)O2)[C@H](C)[C@@H](O[C@@H]2O[C@H](C)C[C@H](N(C)C)[C@H]2O)[C@](C)(OC)C[C@@H](C)C(=O)[C@H](C)[C@@H](O)[C@]1(C)O | 17 | 15 | 58 | . | 22 | 52 | 25 | 28 | RecBCD conf=29;Ecoli viability=30;AddAB counter=40
Oc1ccc(CN2CCN(Cc3ccccc3)CC2)c2cccnc12 | - | - | - | - | - | . | . | .
Cn1nnnc1N=N/C(=N/Nc1ccccc1)c1ccccc1 | 21 | 20 | - | . | 25 | 25 | 23 | - | RecBCD conf=11;Ecoli viability=-;AddAB counter=-
COc1ccc(C(=O)N/N=C(\C)c2ccccn2)cc1OC | - | - | - | . | - | . | . | .
Cc1ccc(NC(=O)NNC(=O)c2cc3ccccc3cc2O)cc1C | - | - | - | - | - | . | . | .
COc1cccc(/C=N/Nc2ccc([N+](=O)[O-])cn2)c1O | 22 | 18 | - | . | 26 | 21 | 17 | - | RecBCD conf=12;Ecoli viability=-;AddAB counter=-
